Measurements taken from PubChem BioAssay (Tox21).
Values joined by “and” are separate entries in the source; they are usually repeats but may differ in a detail not shown here. Equal values may be shown once. Some compounds were tested as several samples or in several runs, with calls that do not always agree. Active and inactive are the calls of the source. Entries that show only a call come without a potency. Calls come from the whole dose curve; as a rule, active = well fitted activation curve with a large enough effect in the repeat runs; inconclusive = weak or mixed curves; inactive = flat fitted curve, though single readings scatter.

Assay: A CellTox Green Cytotoxicity Assay to monitor cytotoxicity in HEK293 cells - 0 hour (AID 1224869); note: nearly all actives have a fitted effect of over 50% in size
Conditions: CellTox Green fluorescence; series mostly up to 76.8 µM; cytotoxicity: at the top concentration
Description: National Center for Advancing Translational Sciences [NCATS]
NIH Chemical Genomics Center [NCGC]
U.S. Environmental Protection Agency [EPA]
National Institutes of Environmental Health Sciences [NIEHS]
National Toxicology Program [NTP]
Cell-based models are critical for drug discovery. Determining the natural cytotoxic effects resulting from test compounds is an essential research activity. A CellTox Green Cytotoxicity Assay to monitor cytotoxicity in real time of continues cell culture during 40 hours of the compound treatment was used to screen Tox21 10K library compounds in Hek293 cells. CellTox Green Cytotoxicity Assay is a nonlytic, homogeneous, biofluorescent method to measure cytotoxicity in cell culture after experimental manipulation. The assay system uses a proprietary asymmetric cyanine dye that is excluded from viable cells but preferentially stains the dead cell's DNA. […] Viable cells produce no appreciable increases in fluorescence. Therefore, the fluorescence signal produced by the binding interaction with dead cell DNA is proportional to cytotoxicity.
The mixture of Hek293 cell suspension and reagents were dispensed at 600cells/6 ul/well in 1536-well tissue culture treated black solid bottom plates using a Multidrop dispenser. After the assay plates were incubated at a 37 C/5% CO2 incubator for 5 hours, 23 nL of compounds dissolved in DMSO, positive and negative controls was transferred to the assay plate by a pintool work station. The plates were incubated at 37 C for 40 hours. The fluorescence intensity were measured at 0h, 8h, 16h, 24h, 32h and 40h time points using ViewLux plate reader during compound treatment.
Potency is the fitted concentration of half-maximal effect.

SMILES | Potency | cytotoxicity
O=[N+]([O-])C(CO)(CO)CO | inactive | 
Oc1ccc2ccccc2c1 | inactive | 
OC[C@@H](O)[C@H](O)[C@H](O)[C@@H](O)CO | inactive | 
C[C@@H]1O[C@@H](OC[C@H]2O[C@@H](Oc3c(-c4ccc(O)c(O)c4)oc4cc(O)cc(O)c4c3=O)[C@H](O)[C@@H](O)[C@@H]2O)[C@H](O)[C@H](O)[C@H]1O | inactive | 
CCc1ccc(O)cc1 | inactive | 
CCCCOCCO | inactive | 
O=C(c1cc(O)c(O)c(O)c1)c1ccc(O)c(O)c1O | inactive | 
O=C(Cl)c1c(Cl)c(Cl)c(C(=O)Cl)c(Cl)c1Cl | inactive | 
C=C(C)C(=O)OCC(CC)(COC(=O)C(=C)C)COC(=O)C(=C)C | inactive and 42.9 µM (active) | 
OCC1CCCO1 (stereo not given) | inactive | 
C[C@@H](O)[C@H]1C(=O)N2C(C(=O)O)=C(S[C@@H]3CN[C@H](C(=O)N(C)C)C3)[C@H](C)[C@H]12 | inactive | 
Clc1ccc(Cl)c(Cl)c1Cl | inactive | 
NC(=O)NNc1ccccc1 | inactive | 
CN(C)c1cccc(O)c1 | inactive | 
NCCc1ccc(O)c(O)c1 | inactive | 
O=C1O[C@H](CO)[C@@H](O)[C@H](O)[C@H]1O | inactive | 
O=C(Oc1ccccc1)c1ccc(O)cc1 | inactive | 
NCCNCCNCCNCCN | inactive | 
O=S(=O)(O)CCS | inactive | 
Oc1ccc(OCc2ccccc2)cc1 | inactive | 

SMILES | Potency | cytotoxicity
C=C(C)C(=O)OCCC[Si](OC)(OC)OC |  | 3.07% (inactive)
CCCCOCCOCCOC(=O)CCCCC(=O)OCCOCCOCCCC | inactive | 
CC(C)Cc1ccccc1 | inactive | 
CN(CCOc1ccc(CC2SC(=O)NC2=O)cc1)c1ccccn1 (stereo not given) | inactive | 
CC1CC(OC(=O)c2ccccc2O)CC(C)(C)C1 (stereo not given) | inactive | 
CC1(C)O[C@@H]2C[C@H]3[C@@H]4C[C@H](F)C5=CC(=O)CC[C@]5(C)[C@H]4[C@@H](O)C[C@]3(C)[C@]2(C(=O)CO)O1 |  | 4.03% [at 35.3 µM] (inactive)
CCCCC(CC)COC(C)=O (stereo not given) | inactive | 
c1ccc2ccccc2c1 | inactive | 
CC(=O)Nc1ccc(C(=O)O)cc1 | inactive | 
CS(=O)(=O)Nc1ccc([N+](=O)[O-])cc1Oc1ccccc1 | inactive | 
OC[C@@H](O)[C@@H](O)[C@H](O)[C@@H](O)CO | inactive | 
Cc1cc(O)c2c(c1)C(=O)c1cc(O)cc(O)c1C2=O | inactive | 
OCC#CCO | inactive | 
CCCCCCCCCCC=CC1CC(=O)OC1=O (stereo not given) | inactive | 
O=c1c(-c2ccc(O)cc2)coc2cc(O)ccc12 | inactive | 
CCC(=O)O | inactive | 
O=S(=O)(O)c1cc(S(=O)(=O)O)c2c(N=Nc3ccccc3)c(O)ccc2c1 | inactive | 
CC(=O)CCc1ccccc1 | inactive | 
C=C(C#N)C(=O)OCC | inactive | 
O=C1CCCCC1 | inactive | 
